Molecules are shown by their SMILES. “And” between values parts separate entries of the source, which are not always exact repeats. Identical values can stand only once. Some structures have more than one record in an assay (separate samples or runs), and their calls can disagree. The source made the active and inactive calls. The calls were made as follows: active = hit-call score of the fitted dose curve at least 0.9, where 1 is the maximum; inactive = score below 0.9.

This assay in a line: CCTE_Mundy_HCI_Cortical_Synap_Neur_Matur_NeuriteSpotCountPerNeuron: CCTE's Synaptogenesis and Neurite Maturation Assay in rat cortical cells for Neurite Spot Count per Neuron Count, Mundy Lab (AID 2284215). The procedure: CCTE_Mundy_HCI_Cortical_Synap&Neurite_Matur is a multiplexed, cell-based-readout assay that uses rat primary cortical cells with measurements taken at 288.33 hours after chemical dosing in a microplate: 96-well plate.CCTE_Mundy_HCI_Cortical_Synap_Neur_Matur_NeuriteSpotCountPerNeuron is one of eight components of the CCTE_Mundy_HCI_Cortical_Synap&Neurite_Matur assay. It measures synaptogenesis and neurite maturation related to number of neurite-associated synapses (synaptophysin puncta) per neuron using High Content Imaging of fluorescently labelled markers.[…] Using a type of morphology reporter, loss -of-signal activity can be used to understand developmental effects.
Cells are plated onto 96 well plates and allowed 2 hr for attachment to the substrate. At days in vitro (DIV) 5, Cytosine Arabinoside (AraC) is added to arrest glial cell growth. Chemicals are dosed and a media change is performed at DIV 7 of differentiation and is continued through DIV 12 when the experiment is terminated. Cells are fixed with […] and Hoechst Dye. Cells are stained using Millipore Mouse anti-MAP2MAB3418 (1:800) and Millipore Rabbit anti-Synaptophysinsc-1750 (1:250) primary antibodies and Alexa Fluor-488 goat anti-mouse and AlexaFluor-546 goat anti-rabbit secondary antibodies to label neuronal cell nuclei, synapses and neurites. A Cellomics ArrayScan VTi HCS Reader is used for automated image acquisition and analysis of neurite outgrowth.
A word on the AC50: it is the concentration giving half of the maximal activity seen. In the case of `COP(=O)(OC)OC=C(Cl)Cl`, the half-maximal activity concentration (AC50) is 49 µM (active) and the result was inactive.

Regarding `CNC(=O)CSP(=S)(OC)OC`, the half-maximal activity concentration (AC50) is 50 µM (active) and the result was inactive.

On to `O=S(=O)(O)C(F)(F)C(F)(F)C(F)(F)C(F)(F)C(F)(F)C(F)(F)C(F)(F)C(F)(F)F`, for which the outcome was inactive. As for `O=C(O)C(F)(F)C(F)(F)C(F)(F)C(F)(F)C(F)(F)C(F)(F)C(F)(F)F`, the call was inactive. Same read-out and setting: under `O=[N+]([O-])/N=C1\NCCN1Cc1ccc(Cl)nc1` stands “inactive”. In the case of `O=S1OCC2C(CO1)C1(Cl)C(Cl)=C(Cl)C2(Cl)C1(Cl)Cl` (stereo not given), the AC50 is 15 µM (active). As to `O=C(O)COc1ccc(Cl)cc1Cl`, the result was inactive.

With `CC1(c2ccc(Oc3ccccc3)cc2)OC(=O)N(Nc2ccccc2)C1=O` (stereo not given), the concentration at half-maximal activity (AC50) is 24.1 µM (active). Consider `CC(C)N(C(=O)COc1nnc(C(F)(F)F)s1)c1ccc(F)cc1`, for which the result was inactive.

With `CC1(C)C(C=C(Cl)Cl)C1C(=O)OC(C#N)c1ccc(F)c(Oc2ccccc2)c1` (stereo not given), the AC50 is 72 µM (active) and 15 µM (active). As for `CCC(C)(C)C(=O)OC1=C(c2ccc(Cl)cc2Cl)C(=O)OC12CCCCC2`, the molecule was classed as inactive. Consider `COP(=S)(OC)Oc1ccc([N+](=O)[O-])cc1`, for which the AC50 was 15 µM (active).

With `CC[C@H](C)[C@H]1O[C@]2(C=C[C@@H]1C)C[C@@H]1C[C@@H](C/C=C(\C)[C@@H](O[C@H]3C[C@H](OC)[C@@H](O[C@H]4C[C@H](OC)[C@@H](O)[C@H](C)O4)[C@H](C)O3)[C@@H](C)/C=C/C=C3\CO[C@@H]4[C@H](O)C(C)=C[C@@H](C(=O)O1)[C@]34O)O2` (tested in a mixture with another compound), the AC50 is 1.19 µM (active).

These data come from PubChem BioAssay (EPA / NIEHS).
